Results from PubChem BioAssay AID1159580 (chemical genetic matrix, 2015).
“And” between values parts separate entries of the source, which are not always exact repeats. Identical values can stand only once. Screen size: about 5,500 compounds; about 2,000 (36%) were called active. Inconclusive results (about 18%) are left out. Rule as the data show it: active = normalized growth mostly below about 0.91 (no sharp cut-off); inconclusive = no clear call, values can overlap the other calls; inactive = mostly above about 0.92. The list shows a part of the results.

Assay: chemical genetic growth profiling, strain panel (AID 1159580);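 also: tested at 20 µM; growth read once vehicle control cultures reached saturation at 30 °C; 1 = growth at the plate median or of vehicle wells; lower values mean less growth of the strain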
Conditions: S. cerevisiae deletion strains, growth OD

Measured: normalized growth

NCC(N)C(=O)c1ccccc1 (stereo not drawn)
inactive: locus YAL013W, strain DEP1, stronger effect = lower value 1.01 | locus YAL021C, strain ccr4, stronger effect = lower value 0.979 | locus YAL026C, strain drs2, stronger effect = lower value 1.06 | locus YAL030W, strain snc1, stronger effect = lower value 1.02 | locus YBL061C, strain skt5, stronger effect = lower value 1.03 | locus YBR009C, strain hhf1, stronger effect = lower value 1.04 | locus YBR021W, strain FUR4, stronger effect = lower value 0.993 | locus YBR023C, strain chs3, stronger effect = lower value 1.02 | locus YBR171W, strain sec66, stronger effect = lower value 1.04 | locus YBR229C, strain ROT2, stronger effect = lower value 1.01 | locus YBR231C, strain swc5, stronger effect = lower value 1.02 | locus YBR279W, strain paf1, stronger effect = lower value 1.03 | locus YCL011C, strain gbp2, stronger effect = lower value 1.02 | locus YCL016C, strain dcc1, stronger effect = lower value 1.01 | locus YCL029C, strain bik1, stronger effect = lower value 0.995 | locus YCL061C, strain MRC1, stronger effect = lower value 1.03 | locus YCL069W, strain vba3, stronger effect = lower value 1.02 | locus YCR088W, strain abp1, stronger effect = lower value 1.02 | locus YDL005C, strain med2, stronger effect = lower value 1.03 | locus YDL035C, strain GPR1, stronger effect = lower value 1.02 | locus YDL040C, strain nat1, stronger effect = lower value 1.02 | locus YDL074C, strain BRE1, stronger effect = lower value 1.01 | locus YDL101C, strain DUN1, stronger effect = lower value 1.01 | locus YDL185W, strain tfp1, stronger effect = lower value 1 | locus YDL192W, strain arf1, stronger effect = lower value 1.01 | locus YDR001C, strain nth1, stronger effect = lower value 1.01 | locus YDR069C, strain doa4, stronger effect = lower value 1.02 | locus YDR101C, strain arx1, stronger effect = lower value 0.997 | locus YDR137W, strain rgp1, stronger effect = lower value 1.03 | locus YDR150W, strain NUM1, stronger effect = lower value 1.01 | locus YDR159W, strain sac3, stronger effect = lower value 1.05 | locus YDR162C, strain NBP2, stronger effect = lower value 1.02 | locus YDR195W, strain ref2 1.01 | locus YDR297W, strain sur2, stronger effect = lower value 1.02 | locus YDR318W, strain mcm21, stronger effect = lower value 1.01 | locus YDR334W, strain swr1, stronger effect = lower value 1.02 | locus YDR335W, strain msn5, stronger effect = lower value 1.03 | locus YDR388W, stronger effect = lower value 0.998 | locus YDR392W, strain spt3, stronger effect = lower value 0.962 | locus YDR502C, strain sam2, stronger effect = lower value 0.988 | locus YEL003W, strain gim4, stronger effect = lower value 1.04 | locus YEL037C, strain rad23, stronger effect = lower value 1.03 | locus YEL061C, strain CIN8 (second series), stronger effect = lower value 1.03 | locus YEL061C, strain CIN8, stronger effect = lower value 1.01 | locus YER015W, strain faa2, stronger effect = lower value 1.03 | locus YER016W, strain bim1, stronger effect = lower value 1.03 | locus YER110C, stronger effect = lower value 1 | locus YER111C, strain swi4, stronger effect = lower value 1.03 | locus YER155C, strain BEM2 (second series), stronger effect = lower value 0.99 | locus YER155C, strain BEM2, stronger effect = lower value 1.01 | locus YER167W, strain BCK2, stronger effect = lower value 1.01 | locus YFR010W, strain ubp6, stronger effect = lower value 1.03 | locus YGL078C, strain dbp3, stronger effect = lower value 1.02 | locus YGL086W, strain mad1, stronger effect = lower value 0.999 | locus YGL167C, strain pmr1, stronger effect = lower value 1.03 | locus YGL173C, strain kem1, stronger effect = lower value 1.06 | locus YGL227W, strain vid30, stronger effect = lower value 1.02 | locus YGL240W, strain doc1, stronger effect = lower value 1.01 | locus YGL248W, strain PDE1, stronger effect = lower value 1.02 | locus YGL253W, strain hxk2, stronger effect = lower value 1.05 | locus YGR135W, strain pre9, stronger effect = lower value 1 | locus YGR229C, strain SMI1, stronger effect = lower value 1.02 | locus YGR252W, strain gcn5, stronger effect = lower value 0.96 | locus YHR013C, strain ard1, stronger effect = lower value 1.04 | locus YHR027C, strain rpn1, stronger effect = lower value 1.04 | locus YHR030C, strain SLT2, stronger effect = lower value 1.01 and 0.973 | locus YHR079C, strain IRE1 (second series), stronger effect = lower value 1 | locus YHR079C, strain IRE1, stronger effect = lower value 0.97 | locus YHR094C, strain hxt1, stronger effect = lower value 0.996 | locus YHR129C, strain ARP1, stronger effect = lower value 1.01 | locus YHR142W, strain chs7, stronger effect = lower value 1.05 | locus YHR200W, strain rpn10, stronger effect = lower value 0.999 | locus YIL066C, strain RNR3, stronger effect = lower value 1.01 | locus YIL073C, strain SPO22, stronger effect = lower value 0.986 | locus YIL125W, strain kgd1, stronger effect = lower value 1 | locus YIR030C, strain dcg1, stronger effect = lower value 1 | locus YJL092W, strain hpr5, stronger effect = lower value 1.03 | locus YJL095W, strain BCK1 (second series), stronger effect = lower value 1.03 | locus YJL095W, strain BCK1, stronger effect = lower value 1.02 and 0.963 | locus YJL115W, strain asf1, stronger effect = lower value 1.03 | locus YJL129C, strain trk1, stronger effect = lower value 1.04 | locus YJL134W, strain LCB3, stronger effect = lower value 1.01 | locus YJL154C, strain vps35, stronger effect = lower value 1.02 | locus YJL164C, strain tpk1, stronger effect = lower value 1.03 | locus YJL166W, strain qcr8, stronger effect = lower value 1.02 | locus YJL168C, strain set2, stronger effect = lower value 1.01 | locus YJL187C, strain SWE1 (second series), stronger effect = lower value 1 | locus YJL187C, strain SWE1, stronger effect = lower value 1.05
